Screening results (PubChem BioAssay)
An excerpt weighted towards active compounds, which were near 5.9% of everything screened.
HepG2 viability: kills HepG2 cells in TGF-b inhibitor counter-screen; HepG2 CAGA-GFP viability, ATP luminescence, 18 h; Potency, µM (titrated, usually from 46.1 µM), actives largely listed as cytotoxic; hit rate 0.76% among 410,000; AID 588856
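HepG2 CAGA-GFP cells (1000/well, DMEM with 1% FBS) received compound, then TGF-beta at 500 pg/mL final, and were incubated 18 hours at 37 degrees C. Viability was read by CellTiter-Glo luminescence. Media-only wells were set as complete cell-killing and DMSO as no toxicity.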
KB-V1 cytotox: KB-V1 MDR subline cytotoxicity; KB-V1 MDR cells viability, CellTiter-Glo, 72 h; Potency, µM (series often up to 46.1 µM), hits mostly cytotoxic; hit rate 3.4% among 400,000; AID 1347076; further: nearly all actives have a fitted effect of over 60% in size
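Following 72 h at 37 degrees C with compound, KB-V1 cell viability was read by CellTiter-Glo luminescence, medium being phenol-red-free DMEM plus 10% FBS; concentration-response parameters came from normalized, curve-fitted qHTS data.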
TGFb SMAD3 inh: blocks TGF-b signaling; HepG2 CAGA-GFP TGF-b/SMAD3 reporter, GFP fluorescence, 18 h; TGF-beta stimulated, 500 pg/mL final; Potency, µM (highest dose often 46.1 µM), actives largely listed as inhibitors; hit rate 1.2% among 410,000; AID 588855; further: nearly all actives have a fitted effect of over 65% in size
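Using HEPG2 CAGA-GFP reporter cells at 1000 cells/well, we pinned test compounds, stimulated with recombinant TGF-beta (500 pg/mL final) and measured total well GFP after 18 h.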
ATXN viability: viability counter-screen for ATXN expression inhibitors; S2 cells (HEK-293 line with an ATXN2-luciferase reporter) viability, CellTiter-Fluor protease fluorescence, 24 h; Potency, µM (top dose mostly 56.7 µM), hits mostly cytotoxic; hit rate 0.49% among 400,000; AID 651635; further: nearly all actives have a fitted effect of over 40% in size
ATXN2 expr inh: reduces ATXN2 reporter expression in HEK-293 cells | HEK-293 ATXN2-luciferase reporter, luminescence, 24 h | Potency, µM (titrated, usually from 57 µM), hits mostly inhibitors | hit rate 0.72% among 360,000 | AID 1745845; further: nearly all actives have a fitted effect of over 55% in size
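ATXN2-luciferase reporter cells (luciferase flanked by upstream and downstream ATXN2 gene portions) were treated 24 h at 37 °C with compounds at up to 57 uM. SteadyGlo luminescence gave expression; GF-AFC fluorescence gave viability.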
KB-3-1 tox: KB-3-1 parental cell cytotoxicity; hit rate 1.4% among 400,000; Potency, µM (top dose mostly 46.1 µM), actives largely listed as cytotoxic; KB-3-1 viability, CellTiter-Glo ATP luminescence, 72 h; further: nearly all actives have a fitted effect of over 60% in size
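Parental KB-3-1 viability, qHTS format: 72 h compound exposure, 37 °C; CellTiter-Glo; media-only wells and DMSO plates as controls; concentration-effect fits on corrected data.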
Numbers stand for hits; – = inactive; ? = inconclusive; · = no result given; ! = not confirmed by another sample; [ ] = another dose, or the depositor's remark. The call rests on the fitted dose curve; in most records, active means well fitted curve in the direction sought with a large enough effect; inconclusive means small, poorly fitted or top-dose-only effect, or another doubt; inactive means no such curve, though single readings can be large; an effect the other way counts as inactive or inconclusive.

SMILES | HepG2 viability | KB-V1 cytotox | TGFb SMAD3 inh | ATXN viability | ATXN2 expr inh | KB-3-1 tox
CSc1ccc(CN(C)C(=O)CNC(=O)c2ccc3c(c2)OCO3)cc1 | – | 20.6µM | – | ? | – | –
COc1ccccc1CNS(=O)(=O)c1ccc2c(c1)NC(=O)C(C)C(=O)N2 (stereo not given) | – | · | ? | · | · | ·
CCCCc1cc(=O)oc2cc(C)c(CN3CCCC3)c(O)c12 | – | 18.4µM | – | – | – | –
CC(C)c1ccc(S(=O)(=O)N2CCC(N3CCN(Cc4ccccc4)C(=O)C3=O)CC2)cc1 | – | ? | – | – | – | –
O=C(c1cccc(F)c1)N1CCN(c2cc(N3CCCCC3)c(F)cc2[N+](=O)[O-])CC1 | – | 18µM | – | – | – | ?
CCOC(=O)Nc1cc2c(c(N)n1)N=C(c1ccccc1)CN2 | – | 0.13µM | ? | ? | – | 0.18µM
Cc1cccc(COc2ccccc2C(=O)N(C)CC(=O)Nc2cccc(F)c2)c1 | – | – | – | – | – | ?
O=C(NCc1cccs1)c1nc2c(nnn2Cc2ccc(F)cc2)c(=O)[nH]1 | – | 23µM | ? | – | – | –
COc1ccc(CS(=O)(=O)/C(Cl)=C(/Cl)C(=O)Nc2ccc(OC)nc2)cc1 | – | 3.7µM | ? | ? | 13µM | ?
Cc1ccc(SCCC(=O)N2CCN(S(=O)(=O)c3ccccc3)CC2)cc1 | – | · | – | – | – | ·
COc1ccccc1N1CCN(S(=O)(=O)CCNC(=O)Cc2ccc(Cl)cc2)CC1 | – | · | ? | · | · | ·
Cc1ccccc1CN1C(=O)c2ccccc2C1c1nnnn1-c1ccc2c(c1)OCCO2 (stereo not given) | · | 5.8µM | · | ? | – | 2.91µM
CC(C)C[C@@H](CN1CCC[C@@H]1CN1C(=O)C(=O)NC[C@@H]1Cc1ccccc1)N1C[C@H](Cc2ccccc2)N(CC2CCCCC2)C(=O)C1=O | · | ? | · | 22µM | ? | ?
CC(C)(C)Cc1c(-c2ccc(F)cc2)nc2ccc(Cl)cn12 | – | – | 11µM | ? | – | –
CCCCCCCCCCCC[N+](C)(C)Cc1ccccc1 | · | · | · | 31.6µM | 25.1µM | ·
COCCNc1nc(-c2ccccc2CO)c2sc(-c3ccccc3)cc2n1 | – | 20.6µM | – | ? | – | 5.8µM
CCS(=O)(=O)N1CCc2cc(C(=O)Nc3cc([N+](=O)[O-])ccc3C)ccc21 | – | – | – | – | – | –
COc1ccc([C@@H]2CC(=O)c3c(O)cc(O[C@@H]4O[C@H](CO[C@@H]5O[C@@H](C)[C@H](O)[C@@H](O)[C@@H]5O)[C@@H](O)[C@H](O)[C@@H]4O)cc3O2)cc1O | · | · | · | · | – | ·
CCN(N=O)c1ccc(/C=C2\C=Cc3ccccc32)cc1 | – | ? | – | · | · | –
CCOC(=O)N1CC=C2C(C#N)=C(N)C(C#N)(C#N)[C@H](c3ccc(OCC)c(OCC)c3)[C@H]2C1 | – | 8.2µM | – | – | – | –
CN(C)CCNc1cccc2sc3ccc(O)cc3c(=O)c12 | – | 23µM | 4.5µM | – | 18µM | 16µM
COc1ccc2c(-c3ccc(OCCN4CCOCC4)cc3)c(-c3ccccc3OC)sc2c1 | – | – | – | – | – | –
Cc1cc(NS(=O)(=O)c2ccc3nc(-c4ccccc4)[nH]c3c2)ccc1Br | – | – | ? | ? | ? | ?
Nc1nc(N)c2cc(Sc3ccc(Cl)cc3)ccc2n1 | – | ? | ? | · | · | ?
O=c1c(Cl)c(Cl)cnn1Cc1ccc(F)cc1 | – | – | ? | · | ? | ?
SMILES | HepG2 viability | KB-V1 cytotox | TGFb SMAD3 inh | ATXN viability | ATXN2 expr inh | KB-3-1 tox
CC(C)n1nc(C(=O)OCC(=O)N2CC(=O)Nc3ccccc32)c2ccccc2c1=O | – | – | – | ? | · | –
Cc1cccc(CCNC(=O)c2cc3c(=O)n(C)c4ccccc4c3n2C)c1 | – | – | – | – | – | –
C[n+]1ccc2[nH]c3ccccc3c2c1 | – | – | – | – | – | –
O=C(NCc1ccncc1)C(=O)NCC(c1ccco1)N1CCN(c2ccc(F)cc2)CC1 (stereo not given) | – | 2.6µM | – | – | – | ?
O=C(Nc1ccc2c(c1)OCCO2)C1c2ccccc2OCC(=O)N1CCc1ccccc1 (stereo not given) | · | – | · | – | – | –
Cc1ccc(OCCCCn2cnc3ccccc32)c(C)c1 | – | ? | – | · | · | –
CCc1ccccc1N(CC)C(=O)C(=O)Nc1ccc2nc3n(c(=O)c2c1)CCCCC3 | – | – | – | ? | – | –
CCN1CCN(C(=O)c2cnn(-c3ncc4c(n3)-c3ccccc3CCC4)c2COC)CC1 | · | · | · | – | · | ·
CCC(=O)NC(Cc1ccccc1)c1ccc2c(c1)OCCCO2 (stereo not given) | – | 13µM | – | – | – | –
CC(NC(=O)CSc1nc(C2CC2)n(-c2ccccc2)n1)c1ccco1 (stereo not given) | – | 13µM | – | – | – | –
Cc1ncc(CO)c2c1Oc1nc(-c3ccccc3)nc(SCC(=O)N3CCOCC3)c1C2 | – | – | ? | – | – | –
CCN(CCCNC(=O)c1nn(-c2ccc(C)cc2)c(=O)c2c1c1ccccc1n2C)c1ccccc1 | – | – | – | – | – | –
CCOC(=O)c1cc(OC(=O)c2ccc(C)cc2)n(-c2ccccc2)n1 | – | – | – | – | – | –
Cc1cc(S(=O)(=O)N2CCCCC2CCNC(=O)C(=O)NCC2CCCO2)ccc1F (stereo not given) | – | 2.59µM | – | – | – | –
CN(C)c1ccc(/C=N/N(CCC(=O)NC(C)(C)C)C2=NS(=O)(=O)c3ccccc32)cc1 | – | – | – | – | – | –
CCN(C(=O)COc1cc(=O)n(CC)c2ccccc12)c1cccc(Cl)c1 | – | 2.06µM | – | ? | – | ?
N#CC1C(=N)Cc2ccccc2-c2ccccc21 (stereo not given) | – | 15µM | – | ? | – | ?
O=Nc1ccc(NO)c2ccccc12 | – | ? | 13µM | – | · | ?
COc1ccc(C2C3=C(COC3=O)Oc3cc4c(cc32)OCO4)cc1OC (stereo not given) | – | ? | – | – | – | 0.92µM!
CCCNC(=O)C1(C)CCN1C(=O)c1cc(C)n(C)n1 (stereo not given) | – | – | – | – | – | –
CCOc1ccccc1-c1c2cc(O)c(=O)cc-2oc2cc(O)c(O)cc12 | – | – | 2.8µM | · | ? | ?
O=C(Nc1ccc2oc(-c3cccnc3)nc2c1)c1ccc(-c2cccc(OC(F)(F)F)c2)o1 | – | · | – | · | · | ·
COCCCn1cc(CN2CC(N3CCN(C4CCN(C)CC4)CC3)CS2(=O)=O)nn1 (stereo not given) | · | – | · | – | – | –
